Inconclusive results are not listed. Activity calls are given as the source filed them. The call rests on the fitted dose curve; in most records, active means well fitted inhibition curve with a large enough effect; inconclusive means small, poorly fitted or top-dose-only effect; inactive means no such curve, though single readings can be large or run the other way.
target: Cytochrome P450 3A4 (Homo sapiens) (UniProt P08684); assay: qHTS Assay for Inhibitors and Substrates of Cytochrome P450 3A4 (AID 884); settings: recombinant CYP3A4, Luciferin-PPXE luminescence; series mostly up to 57.1 µM; further: nearly all actives have a fitted effect of over 50% in size
Sequence (P08684 whole entry, looked up): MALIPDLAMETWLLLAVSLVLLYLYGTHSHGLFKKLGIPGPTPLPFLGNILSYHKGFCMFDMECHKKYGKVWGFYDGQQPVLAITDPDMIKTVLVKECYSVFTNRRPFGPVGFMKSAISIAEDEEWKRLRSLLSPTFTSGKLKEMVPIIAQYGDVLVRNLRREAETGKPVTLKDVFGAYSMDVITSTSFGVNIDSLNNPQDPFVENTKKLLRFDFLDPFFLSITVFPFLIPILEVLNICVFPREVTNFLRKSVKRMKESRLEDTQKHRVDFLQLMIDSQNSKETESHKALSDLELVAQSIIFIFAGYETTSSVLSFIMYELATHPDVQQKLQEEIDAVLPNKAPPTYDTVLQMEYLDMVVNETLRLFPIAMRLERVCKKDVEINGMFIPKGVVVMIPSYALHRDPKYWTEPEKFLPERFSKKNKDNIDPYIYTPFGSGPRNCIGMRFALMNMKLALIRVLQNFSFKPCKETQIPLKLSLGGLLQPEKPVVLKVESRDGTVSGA
How it was run: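 20 nM human CYP3A4 with 25 uM Luciferin-PPXE (at KM) in 200 mM KPO4, preincubated 10 min with compound; NADPH regeneration started a 60 min RT reaction. Luciferin detected by luminescence, normalized to 57 uM ketoconazole as full inhibition.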
Potency means the concentration at half of the fitted maximal effect.

Potency, active:
C/C(CCC(=O)OC[C@@H]1O[C@H](C#Cc2ccccc2)C=C[C@@H]1Oc1ccc(C)cc1)=N/OC[C@@H](O)COCc1ccco1 3.16 µM
COC(=O)c1cccc(C23CC4(C2)[C@H](CN(C)[C@@H]4c2ccccc2)C3c2ccc(C(F)(F)F)cc2)c1 (stereo not given in full) 12.6 µM
Cc1ccc2oc(=O)c3c4cc(O)c(O)cc4oc3c2c1 20 µM
COC(=O)c1ccc(C23CC4(C2)[C@H](CN(Cc2cccnc2)[C@@H]4c2ccccc2)C3c2ccccc2)cc1 (stereo not given in full) 3.98 µM
CCC1=C(OC(=O)N(CC)CC)N2C(=O)OC(=NCC(=O)OC)[C@]2(Cc2ccccc2)[C@H]2C1=CC[C@H]1C(=O)N(CC(=O)OC)C(=O)[C@H]12 5.01 µM
CCC1=C(OC(=O)N(CC)CC)N2C(=O)OC(=NCC3CC3)[C@]2(Cc2ccccc2)[C@H]2C1=CC[C@H]1C(=O)N(C)C(=O)[C@H]12 3.98 µM
COC(=O)C/C=C\[C@@H](C)[C@@H](/C=N\OCC[C@H]1C=C[C@H](OC(C)=O)[C@@H](COC(C)=O)O1)NS(=O)(=O)c1ccc(C)cc1 3.98 µM
CCCNC(=O)OC[C@@H]1O[C@H](CCO/N=C\C[C@H]2C=C[C@H](OC(C)=O)[C@@H](COC(C)=O)O2)C=C[C@@H]1Oc1ccc(OC)cc1 3.98 µM
C#CCCCO/N=C1/C[C@@H](O)[C@@H](O)[C@@H]2[C@H]3C(=O)N(c4ccc(F)cc4F)C(=O)[C@@H]3CC[C@H]12 3.98 µM
Clc1ccc(C2[C@H]3CN(Cc4cccnc4)[C@H](c4ccccc4)C34CC2(c2ccccc2)C4)cn1 (stereo not given in full) 2 µM
Cn1c(N)c(C(=O)COC(=O)c2cc(-c3ccccc3)nc3ccccc23)c(=O)n(C)c1=O 12.6 µM
COC(=O)c1cccc(C23CC4(C2)[C@H](CN(CC2CCCCC2)[C@@H]4c2ccccc2)C3c2ccccc2)c1 (stereo not given in full) 15.8 µM
CCC1=C2CC[C@H]3C(=O)NC(=O)[C@H]3[C@H]2[C@@]2(Cc3ccccc3)C(=NCC3CC3)OC(=O)N2C1=O 15.8 µM
CCC1=C(OC(=O)N(CC)CC)N2C(=O)OC(=NCC(=O)OC)[C@]2(Cc2ccccc2)[C@H]2C1=CC[C@H]1C(=O)N(c3ccccc3)C(=O)[C@H]12 3.16 µM
COC(=O)N1[C@H](Cc2ccccc2)C=C[C@]1(C)C(=O)NCc1ccc(N(C)C)cc1 0.794 µM
CCN1C(=O)[C@H]2[C@H]3[C@H](O)[C@H](O)C/C(=N/O[C@@H](C)c4cc(-c5c(C)cc(C)cc5C)no4)[C@@H]3CC[C@@H]2C1=O 3.98 µM
COC(=O)c1ccc(C(/C=C/[C@@H](C)C(=O)N(C)Cc2ccccc2)NC(=O)OCc2ccccc2)cc1 (stereo not given in full) 1.58 µM
CCCNC(=O)OC[C@@H]1O[C@H](c2ccccc2)C=C[C@@H]1Oc1ccc(OC)cc1 3.98 µM
COC(=O)CNC(=O)[C@@]1(C)C=C[C@@H](Cc2ccccc2)N1C(=O)OC 12.6 µM
CNC1=C(Br)C(=O)c2ccncc2C1=O 1.26 µM
CCC1=C(OC(=O)N(CC)CC)N2C(=O)OC(=NCC(=O)OC)[C@]2(Cc2ccccc2)[C@H]2C1=CC[C@H]1C(=O)N(C)C(=O)[C@H]12 10 µM
COc1ccc(O[C@H]2C=C[C@@H](c3ccccc3)O[C@@H]2CO/N=C\[C@@H](C)[C@H](OCc2ccccc2)C(C)C)cc1 3.98 µM
CCC1=C(OC(=O)N(CC)CC)N2C(=O)OC(=NCCOC)[C@]2(C)[C@H]2C1=CC[C@H]1C(=O)N(CC(=O)OC)C(=O)[C@H]12 10 µM
CCC1=C2CC[C@H]3C(=O)N(CC(=O)OC)C(=O)[C@H]3[C@H]2[C@@]2(C)C(=O)N(Cc3ccccc3)C(=O)N2C1=O 15.8 µM
COC(=O)c1ccc(C23CC4(C2)[C@H](CN(CC2CCCCC2)[C@@H]4c2ccccc2)C3c2ccc(Cl)nc2)cc1 (stereo not given in full) 25.1 µM
CC(C)=CCC/C(C)=C/CO/N=C1/C[C@@H](O)[C@@H](O)[C@@H]2[C@@H]3C(=O)N(Cc4ccc5c(c4)OCO5)C(=O)[C@H]3CC[C@H]12 1.58 µM
C[C@]1(C(=O)NCCN2CCOCC2)C=C[C@@H](Cc2ccccc2)N1C(=O)c1ccccc1 7.94 µM
COc1ccc(O[C@H]2C=C[C@@H](c3ccccc3)O[C@H]2COC(=O)CC/C(C)=N\O[C@@H](C)CN2CCCCc3nc(C)c(C)cc32)cc1 3.98 µM
COC(=O)[C@@H]1C[C@@]2(O)[C@@H](O)[C@@H](O)[C@@H](O)C[C@H]2N1Cc1ccc(C(C)(C)C)cc1 12.6 µM
CCC1=C2CC[C@H]3C(=O)N(c4ccccc4)C(=O)[C@H]3[C@H]2[C@@]2(Cc3ccccc3)C(=NCC3CC3)OC(=O)N2C1=O 5.01 µM
C=CC[C@@H]1C=C[C@@H](O/N=C\[C@@H](OC)[C@H](C)/C=C\CC(=O)OC)[C@@H](CO)O1 3.16 µM
Cc1cc2c(nc1C)CCCCN2C[C@H](C)O/N=C\[C@@H](C)[C@H](OCc1ccccc1)C(C)C 3.98 µM
C=CC[C@@H]1C=C[C@H](O/N=C(\C)CCN2CCc3nc(-c4ccccc4)c(-c4ccccc4)cc3C2)[C@H](CO)O1 3.98 µM
C/C(CCC(=O)OC[C@@H]1O[C@H](C#Cc2ccccc2)C=C[C@@H]1Oc1ccc(C)cc1)=N/OC[C@@H](O)[C@H]1O[C@H]2OC(C)(C)O[C@H]2[C@@H]1O 3.98 µM
CCC1=C(OC(=O)N(CC)CC)N2C(=O)OC(=NCCc3c[nH]c4ccccc34)[C@]2(C)[C@H]2C1=CC[C@H]1C(=O)N(CC(=O)OC)C(=O)[C@H]12 2 µM
C/C(CCN1CCCc2nc(C)c(C)cc21)=N\O[C@@H](C)c1cn([C@H](CO)Cc2ccccc2)nn1 2 µM
COc1cccc([C@@H]2Oc3ccc(OC)cc3/C(=N/O[C@@H](C)c3cn([C@H]4COC[C@H]4O)nn3)[C@@H]2O)c1 3.16 µM
C#CCCCO/N=C1/C[C@@H](O)[C@@H](O)[C@@H]2[C@@H]3C(=O)N([C@@H](C)c4ccccc4)C(=O)[C@H]3CC[C@@H]12 3.98 µM
COC(=O)c1cccc(C23CC4(C2)[C@H](CN(Cc2ccc(C(F)(F)F)cc2)[C@@H]4c2ccccc2)C3c2ccccc2)c1 (stereo not given in full) 12.6 µM
CCC1=C2CC[C@H]3C(=O)N(CC)C(=O)[C@H]3[C@H]2[C@@]2(Cc3ccccc3)C(=O)N(CCOC)C(=O)N2C1=O 15.8 µM

Source: PubChem BioAssay (NCATS)
